ssDAF-12 act: S. stercoralis DAF-12 nuclear receptor activators, primary screen, cell-based, luminescence, HEK293, GRIP1 co-expression, lit1-tk-luc; Nuclear hormone receptor DAF-12 (Strongyloides stercoralis); HEK293 ssDAF-12/GRIP1 lit1-tk-luc reporter; % of 3 µM dafachronic acid response; activation, % at 6.8 µM; 370,000 compounds, 1% hits;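 active = activation above the mean over all tested compounds plus 3 SD, cut at about 0.9% in these data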
hgDAF12 agonist: H. glycines DAF-12 receptor agonists, primary screen, cell-based, luminescence, HEK293, GAL4 fusion, UAS-luciferase. Nuclear hormone receptor DAF-12 (Heterodera glycines), GAL4 fusion. HEK293 GAL4-hgDAF12 UAS-luciferase reporter, agonist luminescence; normalized to butyrate control. activation, % at 6.8 µM. 370,000 compounds, 1.8% hits;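 active = activation above a cutoff set at the mean of all screened compounds plus 3 SD, cut at about 10% in these data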
Wnt bcat act: Wnt/beta-catenin pathway activators, primary screen, cell-based, plate reader, single point. Wnt/beta-catenin reporter cell assay, activator. activation, % at 9.35 µM. 300,000 compounds, 1.2% hits. AID 743398, 2014; in the data active = activation above about 30%, passing the limit was not always enough; inconclusive = no clear call, values can overlap the other calls
DAX1 StAR inh: DAX1 (NR0B1) inhibitors on StAR promoter, primary screen, cell-based, luminescence, SF-1 (NR5A1), full-length DAX-1. 370,000 compounds, 1.1% hits. AID 652010, 2013. HEK293T StAR-luciferase reporter, SF-1/DAX-1 repression relief. inhibition, % at 6.8 µM;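 active = inhibition above the mean over all tested compounds plus 3 SD, cut at about 3.6% in these data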;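 also: higher inhibition means more luminescence from relief of DAX-1 repression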
hcDAF12 agonist: H. contortus DAF-12 nuclear receptor activators, primary screen, cell-based, luminescence, HEK293, lit1-tk-luc reporter | 370,000 compounds, 1.4% hits | HEK293 hcDAF-12 lit1-tk-luc reporter; 0% DMSO, 100% Δ7-dafachronic acid | activation, % at 6.8 µM;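 active = activation above the mean of all tested compounds plus 3 SD, cut at about 5.5% in these data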
esBAF inh: Bmi1 luciferase reporter increase in mESCs, primary screen, esBAF inhibitor project, mouse ES cells, Bmi1 luciferase knock-in, single point; 24 h; 100% = twice the neutral-well signal; reporter increase, % at 12.5 µM; 350,000 compounds, 2% hits; in the data active = activation above about 40%; inconclusive = no clear call, values can overlap the other calls;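 also: a rise in the Bmi1 reporter signal indicates esBAF inhibition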
LXR ag: LXR agonists, Gal4 luciferase reporter, confirmation, counter-screen for hcDAF-12 agonist project, cell-based, luminescence, HEK293, H. contortus campaign; shares compounds with hcDAF12 agonist; HEK293 Gal4-LXR tk-luc reporter, 24 h; normalized: DMSO 0%, positive control 100%; activation, % at 6.8 µM; 3,400 tested, under 10 active; AID 743027, 2013;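 active = mean percent activation of the reporter above a cutoff set as the average over tested compounds plus their standard deviation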
Target sequence (P55055 whole entry, looked up, the tested form may be a part): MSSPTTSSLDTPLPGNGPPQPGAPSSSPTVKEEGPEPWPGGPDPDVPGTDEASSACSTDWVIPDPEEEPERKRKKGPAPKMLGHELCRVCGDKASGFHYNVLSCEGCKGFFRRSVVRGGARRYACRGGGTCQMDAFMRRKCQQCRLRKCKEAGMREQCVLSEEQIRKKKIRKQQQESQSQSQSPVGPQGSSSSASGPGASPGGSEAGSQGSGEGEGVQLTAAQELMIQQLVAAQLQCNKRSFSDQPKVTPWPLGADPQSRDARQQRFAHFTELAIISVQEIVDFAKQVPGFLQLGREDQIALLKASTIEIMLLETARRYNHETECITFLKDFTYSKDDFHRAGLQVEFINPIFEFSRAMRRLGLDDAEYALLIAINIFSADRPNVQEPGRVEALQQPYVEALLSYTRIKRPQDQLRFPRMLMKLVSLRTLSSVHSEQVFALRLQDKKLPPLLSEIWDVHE
hcDAF12 ag: H. contortus DAF-12 receptor agonists, confirmation, cell-based, luminescence, HEK293, lit1-tk-luc, triplicate; AID 743032, 2013; shares compounds with hcDAF12 agonist; 3,400 compounds, 61% hits; HEK293 hcDAF-12 lit1-tk-luc reporter; % of Δ7-dafachronic acid response; activation, % at 6.8 µM;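 active = mean activation across triplicate tests above the threshold derived from the earlier primary screen, cut at about 5.5% in these data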
Large screens that a line does not name were inactive (follow-up assays come after a bar, where shown). Hits are enriched below; roughly 4.2% of the tested compounds scored in any of these assays.

O=C1Nc2ccccc2Nc2ncccc21	none (no result: Wnt bcat act)
COc1ccc(NC(C)C(=O)Nc2cc(C(F)(F)F)ccc2N2CCOCC2)c(OC)c1 (stereo unspecified)	hcDAF12 agonist 14 (no result: esBAF inh) | LXR ag inactive | hcDAF12 ag inactive
O=C(Nc1ccsc1C(=O)O)c1ccc(Cl)cc1	ssDAF-12 act 3.0, hcDAF12 agonist 9.1, esBAF inh 61 | LXR ag inactive | hcDAF12 ag 12
N#C/C(=C\c1ccccc1OCC(=O)O)c1nc2ccccc2[nH]1	hcDAF12 agonist 7.8 | LXR ag inactive | hcDAF12 ag inactive
C[C@H](C(=O)N(C)C[C@@H]1OCc2ccccc2-c2ccccc2C(=O)N([C@@H](C)CO)C[C@H]1C)c1ccccc1	none (no result: ssDAF-12 act, hgDAF12 agonist, Wnt bcat act, DAX1 StAR inh, hcDAF12 agonist)
COCCNC(=O)CN1C(=O)NC2(CCOc3ccccc32)C1=O (stereo unspecified)	hcDAF12 agonist 7.2 | LXR ag inactive | hcDAF12 ag inactive
O=C(Nc1ccc(F)cc1)N1C[C@H]2[C@@H](c3ccccc31)[C@@H](CO)N2C(=O)Cc1ccccc1	none (no result: ssDAF-12 act, hgDAF12 agonist, Wnt bcat act, DAX1 StAR inh, hcDAF12 agonist)
O/C(=C\c1ccc2ccccc2n1)c1ccncc1	ssDAF-12 act 1.2, hgDAF12 agonist 12, hcDAF12 agonist 8.6, esBAF inh inconclusive | LXR ag inactive | hcDAF12 ag 12
CC(C)CCNC(=O)CCC(=O)NNc1nc2ccccc2c2nc(-c3ccccc3)nn12	hcDAF12 agonist 6.8 | LXR ag inactive | hcDAF12 ag inactive
Cc1nc2sc(C(=O)Nc3ccccc3)c(N)c2c(C)c1[N+](=O)[O-]	ssDAF-12 act 1.6, Wnt bcat act 36, DAX1 StAR inh 4.0, hcDAF12 agonist 8.1 (no result: esBAF inh) | LXR ag inactive | hcDAF12 ag 9.4
Cn1c(NC(=O)C[n+]2cc(-c3ccccc3)n3c2CCC3)cc(=O)n(C)c1=O	hcDAF12 agonist 7.1 | LXR ag inactive | hcDAF12 ag inactive
C[C@H](CO)N1C[C@H](C)[C@H](CN(C)C(=O)Nc2cc(F)ccc2F)Oc2ncc(C#CCN(C)C)cc2C1=O	none (no result: ssDAF-12 act, hgDAF12 agonist, Wnt bcat act, DAX1 StAR inh, hcDAF12 agonist)
O=C(Nc1ccc(-c2csc(-c3ccccc3)n2)cc1)c1ccccc1Cl	none (no result: Wnt bcat act)
CC(=O)c1sc(-c2ccccc2)cc1N	none (no result: esBAF inh)
CN1CCN(C(=O)CNC(=O)c2cccs2)CC1	hcDAF12 agonist 7.8 | LXR ag inactive | hcDAF12 ag inactive
Cc1ccc2nc(N/N=C/c3ccccc3F)nc(-c3ccccc3)c2c1	none (no result: esBAF inh)
COc1cc(NC(=S)NC(=O)C(C)C)ccc1NC(=O)c1cc2ccccc2o1	none
O=C(CSc1cn(Cc2ccccc2)c2ccccc12)NCc1ccc(F)cc1	none
COc1ccccc1C(=O)Nc1nnc(-c2ccccc2)s1	ssDAF-12 act 1.2, hcDAF12 agonist 6.8, esBAF inh 47 | LXR ag inactive | hcDAF12 ag 8.5
C[C@@H]1CN([C@@H](C)CO)C(=O)c2cccc(NS(=O)(=O)c3ccc(Cl)cc3)c2O[C@H]1CN(C)C(=O)Nc1ccc(C(F)(F)F)cc1	none (no result: ssDAF-12 act, hgDAF12 agonist, Wnt bcat act, DAX1 StAR inh, hcDAF12 agonist)
COc1cccc(C(=O)Oc2ccc(/C=N/Nc3ccc(C(=O)O)cc3)cc2OC)c1	none
O=C(C[C@@H]1CC[C@H]2[C@@H](COC[C@@H](O)CN2C(=O)Nc2ccc(Cl)c(Cl)c2)O1)NCc1ccccc1	none (no result: ssDAF-12 act, hgDAF12 agonist, Wnt bcat act, DAX1 StAR inh, hcDAF12 agonist)
